# Laboratory results reported in PubChem BioAssay (NCI).
# This is part of a sample that, as a whole, favours compounds with a hit. Of some 79,000 tested, about 15% had one in any assay. Unmarked numbers belong to inactive results. Activity calls are given as the source filed them. No stated cut-off is given here; in the data, active means growth inhibition above about 70%; inactive means the rest.
# Experiment: NCI Yeast Anticancer Drug Screen. Data for the mlh1 strain (AID 171);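 further: 0% = growth of vehicle-treated control cultures of the same strain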
# Conditions: S. cerevisiae mlh1 strain growth inhibition, hits give high values
# Protocol: Growth inhibition of yeast strains with defined genetic alterations is measured as a screen for potential anti-cancer activity. Selected strains with alterations in DNA damage repair or cell cycle control were exposed to compounds and growth inhibition was measured relative to vehicle treated controls. The strain used in this assay is mlh1
Structure (SMILES),growth inhibition (at 1.2 µM) [%],growth inhibition (at 3.7 µM) [%],growth inhibition (at 11.0 µM),growth inhibition (at 33.0 µM),growth inhibition (at 100.0 µM)
Cc1cc(C)c(N2C(=O)CC(Sc3ccccc3N)C2=O)c(C)c1 (stereo not given),-33,-27,-27%,-23%,1%
CC(=O)[C@]1(O)Cc2c(O)c3c(c(O)c2[C@@H](OC2CC(N)C(O)C(C)O2)C1)C(=O)c1c(OCc2ccccc2)cccc1C3=O (stereo not given in full),-2,-1,6%,23%,61%
N#CSC1CCCCNC1=O (stereo not given),7,-4,26%,56%,98% (active)
CCC(=O)Oc1ccc(/C=N/NC(N)=S)nc1,-8,-3,-6%,-8%,3%
O=C1C=CC(=O)N1c1ccc2c(c1)OCO2,-11,58,100% (active),100% (active),99% (active)
CC(C)c1[nH]nc(C(N)=O)c1N=NN(C)C,4,-8,-2%,-3%,4%
O=S(=O)(N/N=C/c1cccc(Cl)c1)c1ccccc1,-3,0,11%,83% (active),99% (active)
CN=C(N)N/N=C(\C)c1ccc2oc3ccc(/C(C)=N/NC(N)=NC)cc3c2c1,-23,-24,35%,98% (active),98% (active)
